The results in this text go back to PubChem BioAssay (NCI).

About 83,000 compounds went through this panel and 20% of them were active in at least one assay; those are over-represented in the sample as a whole.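 Results are percent growth after 48 hours of single-concentration exposure. 100 means growth as in untreated cells, lower positive values show inhibition; negative values down to -100 show cell death.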 A number with no mark means an inactive call. Active and inactive are the calls of the source. Rule for the calls: active = growth percent below 10; inactive = the rest.

The experiment relates to HL-60(TB) leukemia. As to the kind of experiment: NCI-60 one-dose screen, 48 h (100 = growth as untreated, 0 = no growth, -100 = all killed). The conditions noted are these: 10 µM unless noted.

As for `C/C(=C(/c1ccc(Cl)cc1)c1ccc(OCCN2CCCCC2)cc1)c1ccccc1`, the growth is 61.8%.

Turning to `COc1cc(/C=C/C(=O)c2c(C)n([O-])c3ccc(Cl)cc3[n+]2=O)cc(OC)c1OC`, the growth is 12.7%. Then `COc1cccc(-c2nc3occn3c2-c2ccnc(NCCNS(=O)(=O)c3ccc(C(F)(F)F)cc3)n2)c1`, with 116%; and `O=C(Nc1cccc([N+](=O)[O-])c1)NN1CCCCCC1`, with 112%. The figure for `Nc1nc2c(c(=O)[nH]1)C1(C(=O)Nc3ccccc31)c1c(nc(N)[nH]c1=O)N2` is 108%.

Consider `Cc1ccc2nc(-c3ccc(C(=O)N/N=C/c4ccc([N+](=O)[O-])cc4)cc3)[nH]c2c1`, for which the growth is 103%. The figure for `CS(=O)(=O)Nc1cc(-c2cc3ncc(C#N)c(Nc4ccc(Oc5ccccc5)c(Cl)c4)c3s2)cnc1Cl` is 64.6%; for `COc1ccc2c(c1)cn1c3ccc(O)cc3nc(N)c21` it is -15.8% (active). Then `NNCCc1ccc(NC(=O)CCCc2ccc(C(=O)Nc3ccccc3N)cc2)cc1`, with 32.6%. As to `COc1cc(Cl)cc(-c2nn(C(=O)NS(=O)(=O)c3ccc(Cl)cc3)cc2-c2ccncc2)c1`, the growth is 94.8%. The figure for `O=C(Nc1ccccc1Cl)Oc1ccc2ccccc2c1` is 72.3%; for `Cn1c(=O)c2[nH]c(=S)n(Cc3ccccc3)c2n(C)c1=O` it is 101%; for `COc1ccc2c(c1)CC[C@@H]1[C@@H]2CC[C@]2(C)C3C(=CC(COC(C)=O)C4C(=O)N(c5ccc(Cl)cc5)C(=O)C43)C[C@@H]12` (some centres undefined) it is 88.4%. Then `Cn1c(COC(=O)NCCn2ccnc2)nc2c(N3CCOCC3)nc(-c3ccccc3)nc21`, with -37.5% (active); and `COc1cc(NC(=O)c2cncnc2Nc2ccc3c(ccn3Cc3cccc(F)c3)c2)cc(OC)c1`, with 21%. Then `COc1cccc(NC(=O)c2sc3nc(C)c(C(C)=O)cc3c2N)c1`, with 6.61% (active); and `N#CC1=C(N)Oc2c(ccc3ccccc23)C1c1cc2ccccc2n2nnnc12` (centres undefined), with -32.7% (active); and `C(=C\c1c[nH]c2ccccc12)/c1ccc2ccccc2n1`, with 2.85% (active). Regarding `CCC(=C(c1ccc(OCCN(CC)CC)cc1)c1ccc(OCCN(CC)CC)cc1)c1ccc(Cl)cc1`, the growth is -51.6% (active). Then `Cc1ccc(S(=O)(=O)N2CCCC2CO)cc1` (centres undefined), with 97.7%. Then `O=c1ccccc(-c2ccc(Br)cc2)c1O`, with -35.9% (active). For the compound `CCN(CC)CCCCCNc1cc(OC(=O)c2ccc(Cl)cc2)cc2cccnc12`, the growth is 6.96% (active). Then `NS(=O)(=O)c1ccc(N2CC(c3nc4ccccc4[nH]3)CC2=O)cc1` (centres undefined), with 99.4%; and `CC(C(=O)O)n1c(O)c(C=Nc2cccnc2)sc1=S` (centres undefined), with 82.3%. The figure for `CC(=O)/C(C)=N\OC(=O)Nc1ccccc1` is 102%. The figure for `NC(=O)N/N=C\c1ccc([N+](=O)[O-])o1` is 120%; for `COc1ccc2c(c1)c(-c1nc(-c3c[nH]c4ncccc34)cs1)cn2CCCN1CCOCC1` it is 17.4%; for `C[C@@H]1NC(=O)[C@H](Cc2ccccc2)N(Cc2cccnc2)C1=O` it is 103%. Consider `Cc1n(Cc2ccc3ccccc3c2)cc[n+]1Cc1ccc2ccccc2c1`, for which the growth is -38.1% (active).

Regarding `C[C@]12CC[C@@H]3c4ccc(O)cc4CC[C@H]3[C@@H]1CC[C@@H]2NS(=O)(=O)c1ccc(C(F)(F)F)cc1`, the growth was 19.5%.

For the compound `COc1cc(/C=C/C(=O)c2c(C)nc3ccccc3c2C)ccc1OCCCCOc1cc2c(cc1OC)C(=O)N1CCC[C@H]1C=N2`, the growth is -34.1% (active). Then `COc1ccc2[nH]cc(-c3nc(-c4cn(C)c5ccncc45)cs3)c2c1`, with 82.3%; and `CCOC(=O)c1c(NC(=O)c2ccccc2)sc2c(O)c(CN(CC)CC)ccc12`, with 0.395% (active). The figure for `C1C[S+]2CC[S+]1CC2` is 111%; for `COc1cc(C2CC(=O)Nc3c2c(C)nn3-c2nc3ccccc3[nH]2)c(OC)c(OC)c1OC` (centres undefined) it is 21.5%; for `CCCCNCC(O)c1cc(-c2ccc(C(F)(F)F)cc2)nc(-c2ccc(C(F)(F)F)cc2)c1` (centres undefined) it is -49.2% (active). Regarding `CCOC(=O)/C(=C(/C)NCC(C)C)c1cc(O)c(O)c2c(C)cc(=O)[nH]c12`, the growth was -6.69% (active). Turning to `O=[N+]([O-])c1ccccc1Nc1ccc2ccccc2c1`, the growth is 93.5%. The figure for `O=C(O)c1ccc(Cl)cc1Nc1ccc(F)cc1` is 90.2%.
